Laboratory results taken from PubChem BioAssay (EPA / NIEHS).
Several values for one entry are separate records, joined by “and”; a condition that tells them apart may be missing. Equal values may be shown once. Where a structure was tested more than once in an assay, its records may differ in their call. Activity calls are given as the source filed them. The calls were made as follows: active = hit-call score of the fitted dose curve at least 0.9, where 1 is the maximum; inactive = score below 0.9.

Assay: ATG_VDRE_CIS: Attagene CIS-FACTORIAL HepG2 Assay for human Vitamin D Receptor Element (VDRE) (AID 2282968)
Settings: HepG2 VDRE cis-reporter transcription, actives raise or lower the signal
Protocol: ATG_CIS is a cell-based, multiplexed-readout assay that uses HepG2, a human liver cell line, with measurements taken at 24 hours after chemical dosing in a 24-well plate.ATG_VDRE_CIS is one of 52 assay component(s) measured or calculated from the ATG_CIS assay. It is designed to make measurements of mRNA induction, a form of inducible reporter, as detected with fluorescence intensity signals by Reverse transcription polymerase chain reaction (RT-PCR) and Capillary electrophoresis technology.Data from the assay component ATG_VDRE_CIS was analyzed into 1 assay endpoint. This assay endpoint, ATG_VDRE_CIS, was analyzed with bidirectional fitting relative to DMSO as the negative control and baseline of activity. Using a type of inducible reporter, measures of mRNA for gain or loss-of-signal activity can be used to understand the reporter gene at the transcription factor-level as they relate to the gene VDR. Furthermore, this assay endpoint can be referred to as a primary readout, because this assay has produced multiple assay endpoints where this one serves a reporter gene function. To generalize the intended target to other relatable targets, this assay endpoint is annotated to the nuclear receptor intended target family, where the subfamily is non-steroidal.
Human liver HepG2 cells are transiently transfected with multiple reporter transcription units (MRTUs) in 6-well plates using FuGene 6 reagent (Roche; 3 ml FuGene/1 mg DNA). The MRTU constructs are regulated by a cis-regulating element (promoter). […] A major difference between the CIS and TRANS system is that in CIS activities of endogenous TFs are measured, whereas the TRANS assay evaluates changes in activities of exogenous, chimeric NR-Gal4 proteins. […] At the end of 24 hour incubation, total RNA was isolated using TriZol reagent (Invitrogen). The isolated RNA is then reverse-transcribed using oligo(dT) primer and Mo-MLV reverse transcriptase (Invitrogen) with DNAse I (Ambion) treatment for 30 min. The one-tenth of the produced cDNA was amplified by PCR using Taq DNA polymerase (Invitrogen) and two reporter sequence-specific primers. The PCR products were fluorescently labeled by primer extension with 6-arboxyfluorescein (6-FAM) 5'-labeled reporter sequence-specific primer (2 min at 95 C, 20 s at 68 C and 10 min at 72 C) and these products were digested with 5U of HpaI (New England Biolabs) for 2h at 37 C. The fragments were purified using Qiaquick PCR columns (Qiagen), analyzed on an ABI 3130xL genetic analyzer (Applied Biosystems) with peak positions identified by using a set of X-rhodamine (ROX)-labeled MapMarker1000 molecular weight standards (BioVentures). The raw capillary electrophoresis data was processed using Attagraph software (Attagene).
For CCOC(=O)C(Cl)Cc1cc(-n2nc(C)n(C(F)F)c2=O)c(F)cc1Cl (stereo not given), the outcome was “inactive”.
With CCOP(=S)(OCC)SCn1c(=O)oc2cc(Cl)ccc21 the AC50 was 13.8 µM (active).
For Oc1ccccc1-c1ccccc1, the outcome was “inactive” and the AC50 was 38.4 µM (active).
With CCNc1nc(Cl)nc(NCC)n1 the outcome was “inactive”.
In the case of Fc1ccc(Oc2ccnc3cc(Cl)cc(Cl)c23)cc1, the outcome is reported as “inactive”.
In the case of COC(=O)N(OC)c1ccccc1COc1ccn(-c2ccc(Cl)cc2)n1, the AC50 is reported as 1.35 µM (active).
In the case of C=CCC1=C(C)C(OC(=O)C2C(C=C(C)C)C2(C)C)CC1=O (stereo not given), the outcome is reported as “inactive”.
For CCCC1COC(Cn2cncn2)(c2ccc(Cl)cc2Cl)O1 (stereo not given), the AC50 was 7.99 µM (active) and the outcome was “inactive”.
For CCOC(=O)CC(SP(=S)(OC)OC)C(=O)OCC (stereo not given), the AC50 was 20.2 µM (active) and 29.4 µM (active).
For CC1=C(C(=O)Nc2ccccc2)SCCO1, the outcome was “inactive”.
With CCCN(CCC)c1c([N+](=O)[O-])cc(S(N)(=O)=O)cc1[N+](=O)[O-] the outcome was “inactive” and the AC50 was 915 nM (active) and 1.14 µM (active).
For CN(C)C(=S)SSC(=S)N(C)C, the outcome was “inactive”.
In the case of CCON=C(CC)C1=C(O)CC(c2c(C)cc(C)cc2C)CC1=O (stereo not given), the outcome is reported as “inactive”.
For N#Cc1nn(-c2c(Cl)cc(C(F)(F)F)cc2Cl)c(N)c1S(=O)C(F)(F)F (stereo not given), the AC50 was 15.4 µM (active) and the outcome was “inactive”.
In the case of CCCCNC(=O)OCC#CI, the AC50 is reported as 37 µM (active) and the outcome is reported as “inactive”.
With CCNc1nc(Cl)nc(NC(C)C)n1 the outcome was “inactive”.
For O=C(Nc1ccccc1)Nc1ccnc(Cl)c1, the AC50 was 50 µM (active).
In the case of CC(C)Oc1cc(-n2nc(C(C)(C)C)oc2=O)c(Cl)cc1Cl, the AC50 is reported as 0.667 µM (active).
In the case of O=C(O)COc1nc(Cl)c(Cl)cc1Cl, the outcome is reported as “inactive”.
In the case of COP(=S)(OC)Oc1nc(Cl)c(Cl)cc1Cl, the AC50 is reported as 27.8 µM (active).
For C=CC1(C)OC(=O)N(c2cc(Cl)cc(Cl)c2)C1=O (stereo not given), the outcome was “inactive”.
For OC(c1ccc(Cl)cc1)(c1cncnc1)c1ccccc1Cl (stereo not given), the outcome was “inactive” and the AC50 was 50 µM (active).
With C=CCC1=C(C)[C@@H](OC(=O)[C@@H]2[C@@H](C=C(C)C)C2(C)C)CC1=O the AC50 was 6.05 µM (active).
In the case of CCCCC(CC)COC(=O)c1ccccc1C(=O)OCC(CC)CCCC (stereo not given), the outcome is reported as “inactive”.
In the case of Cc1c(F)c(F)c(COC(=O)C2C(/C=C(\Cl)C(F)(F)F)C2(C)C)c(F)c1F (stereo not given), the AC50 is reported as 18 µM (active).
In the case of CC(Oc1ccc(Cl)cc1Cl)C(=O)O (stereo not given), the outcome is reported as “inactive”.
For CCCCNC(=O)n1c(NC(=O)OC)nc2ccccc21, the outcome was “inactive”.
In the case of COC(=O)C(C)Oc1ccc(Oc2ccc(Cl)cc2Cl)cc1 (stereo not given), the outcome is reported as “inactive”.
In the case of COP(N)(=O)SC (stereo not given), the outcome is reported as “inactive”.
For CNC(=S)S, the outcome was “inactive”.
In the case of CCCCOC(=O)c1ccccc1C(=O)OCCCC, the outcome is reported as “inactive”.
In the case of N#CC(CCc1ccc(Cl)cc1)(Cn1cncn1)c1ccccc1 (stereo not given), the outcome is reported as “inactive”.
For COc1nc(C)nc(NC(=O)NS(=O)(=O)c2ccccc2CCC(F)(F)F)n1, the outcome was “inactive”.
In the case of CC1COC(Cn2cncn2)(c2ccc(Oc3ccc(Cl)cc3)cc2Cl)O1 (stereo not given), the AC50 is reported as 3.17 µM (active).
